Test results as given in PubChem BioAssay (EPA / NIEHS).
Activity calls are given as the source filed them. Rule for the calls: active = hit-call score of the fitted dose curve at least 0.9, where 1 is the maximum; inactive = score below 0.9.

Columns and labels:
Conditions in all cases: mRNA level, 48 h; actives raise or lower the signal
[1] = read-out: ABC Transporter (ABCB1), ABCB1 (gene 5243); test: LTEA_HepaRG_ABCB1: Life Technologies and Expression Analysis (LTEA) Assay for ABC Transporter (ABCB1) using HepaRG (AID 2283460)
Outline: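 HepaRG cells exposed in duplicate for 48 h in serum-free induction medium to eight half-log concentrations up to 100 uM in 0.5% DMSO. ABCB1 mRNA quantified by qRT-PCR, normalised to ACTB, GAPDH and POLR2A; fitted bidirectionally versus DMSO.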

[2] = read-out: growth arrest and DNA damage 45 (GADD45B), GADD45B (gene 4616); test: LTEA_HepaRG_GADD45B: Life Technologies and Expression Analysis (LTEA) Assay for growth arrest and DNA damage 45 (GADD45B) using HepaRG (AID 2283461)
Outline: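 Differentiated human HepaRG cells in serum-free induction medium exposed 48 h in duplicate to eight concentrations, top 100 uM, half-log steps, 0.5% DMSO. GADD45B mRNA by TaqMan qRT-PCR, normalized to ACTB, GAPDH, POLR2A; bidirectional fit versus DMSO.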

[3] = read-out: ABC Transporter (ABCC3), ABCC3 (gene 8714); test: LTEA_HepaRG_ABCC3: Life Technologies and Expression Analysis (LTEA) Assay for ABC Transporter (ABCC3) using HepaRG (AID 2283462)
Outline: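 Differentiated human HepaRG cells exposed 48 h in serum-free induction medium, 0.5% DMSO vehicle, 8-point half-log series to 100 uM in duplicate. ABCC3 mRNA by qRT-PCR, normalised to ACTB, GAPDH, POLR2A; bidirectional fit vs DMSO.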

[4] = read-out: ABC Transporter (ABCB11), ABCB11 (gene 8647); test: LTEA_HepaRG_ABCB11: Life Technologies and Expression Analysis (LTEA) Assay for ABC Transporter (ABCB11) using HepaRG (AID 2283463)
Outline: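 Differentiated human HepaRG cells in serum-free induction medium, dosed in duplicate for 48 h. Eight-point half-log series from 100 uM in 0.5% DMSO; ABCB11 mRNA by qRT-PCR, normalized to ACTB, GAPDH, POLR2A, fitted bidirectionally versus DMSO.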

[5] = read-out: ABC Transporter (ABCC2), ABCC2 (gene 1244); test: LTEA_HepaRG_ABCC2: Life Technologies and Expression Analysis (LTEA) Assay for ABC Transporter (ABCC2) using HepaRG (AID 2283464)
Outline: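 Differentiated HepaRG cells in serum-free induction medium exposed 48 h to eight half-log concentrations up to 100 uM, 0.5% DMSO, in duplicate. ABCC2 mRNA measured by qRT-PCR (TaqMan, Fluidigm), normalized to ACTB, GAPDH and POLR2A. Fitted in both directions against DMSO.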

[6] = read-out: Broad substrate specificity ATP-binding cassette transporter ABCG2 (Homo sapiens) (UniProt Q9UNQ0); test: LTEA_HepaRG_ABCG2: Life Technologies and Expression Analysis (LTEA) Assay for ABC Transporter (ABCG2) using HepaRG (AID 2283465)
Outline: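 Differentiated HepaRG cells were exposed for 48 h in serum-free induction medium to 8 half-log concentrations, top 100 uM, in 0.5% DMSO. ABCG2 mRNA was measured by qRT-PCR, normalized to ACTB, GAPDH and POLR2A, with bidirectional fitting versus DMSO.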

[7] = read-out: ATP-citrate lyase (ACLY), ACLY (gene 47); test: LTEA_HepaRG_ACLY: Life Technologies and Expression Analysis (LTEA) Assay for ATP-citrate lyase (ACLY) using HepaRG (AID 2283466)
Outline: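 Differentiated HepaRG cells exposed 48 h in serum-free induction medium to eight half-log concentrations up to 100 uM in 0.5% DMSO, duplicates. Transcript measured by Fluidigm TaqMan qRT-PCR, normalized to ACTB, GAPDH, POLR2A; bidirectional fit versus DMSO.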

[8] = read-out: Peroxisomal acyl-coenzyme A oxidase 1 (ACOX1) gene, ACOX1 (gene 51); test: LTEA_HepaRG_ACOX1: Life Technologies and Expression Analysis (LTEA) Assay for Peroxisomal acyl-coenzyme A oxidase 1 (ACOX1) gene using HepaRG (AID 2283467)
Outline: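 HepaRG cells, plated 48 h then switched to serum-free induction medium, were exposed in duplicate for 48 h to 8-point half-log concentrations up to 100 uM in 0.5% DMSO. ACOX1 mRNA was measured by qRT-PCR, normalized to ACTB/GAPDH/POLR2A, and fitted bidirectionally versus DMSO.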

[9] = read-out: Alkaline Phosphatase, Placental (ALPP) gene, ALPP (gene 250); test: LTEA_HepaRG_ALPP: Life Technologies and Expression Analysis (LTEA) Assay for Alkaline Phosphatase, Placental (ALPP) gene using HepaRG (AID 2283468)
Outline: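 HepaRG cells plated 48 h, then exposed in duplicate for 48 h in serum-free induction medium to 8-point half-log series from 100 uM in 0.5% DMSO. ALPP mRNA by TaqMan qRT-PCR, normalized to ACTB/GAPDH/POLR2A; bidirectional fit versus DMSO.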

[10] = read-out: Bcl-2 (BAD) gene, BAD (gene 572); test: LTEA_HepaRG_BAD: Life Technologies and Expression Analysis (LTEA) Assay for Bcl-2 (BAD) gene using HepaRG (AID 2283469)
Outline: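 Differentiated HepaRG cells were exposed in duplicate in 0.5% DMSO for 48 h to eight-point half-log concentrations up to 100 uM. BAD mRNA was measured by Fluidigm TaqMan qRT-PCR, normalized to ACTB, GAPDH and POLR2A, and fitted bidirectionally against DMSO.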

[11] = read-out: Bcl-2 (BAX) gene, BAX (gene 581); test: LTEA_HepaRG_BAX: Life Technologies and Expression Analysis (LTEA) Assay for Bcl-2 (BAX) gene using HepaRG (AID 2283470)
Outline: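 HepaRG (human liver), 48 h exposure, duplicate wells. 8-pt curve, half-log from 100 uM, 0.5% DMSO. BAX transcript by TaqMan qRT-PCR; ACTB/GAPDH/POLR2A normalization; gain or loss vs DMSO baseline.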

[12] = read-out: adenosine kinase (ADK) gene, ADK (gene 132); test: LTEA_HepaRG_ADK: Life Technologies and Expression Analysis (LTEA) Assay for adenosine kinase (ADK) gene using HepaRG (AID 2283471)
Outline: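 Differentiated HepaRG cells dosed 48 h in serum-free induction medium, 0.5% DMSO vehicle, eight half-log concentrations from 100 uM, in duplicate. ADK mRNA by TaqMan qRT-PCR normalised to ACTB, GAPDH, POLR2A; bidirectional fit versus DMSO.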

[13] = read-out: Alpha-fetoprotein (AFP) gene, AFP (gene 174); test: LTEA_HepaRG_AFP: Life Technologies and Expression Analysis (LTEA) Assay for Alpha-fetoprotein (AFP) gene using HepaRG (AID 2283472)
Outline: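 HepaRG, single lot; 48 h post-plating -> serum-free induction medium; cpd 8-pt, 100 uM top, half-log, 0.5% DMSO, duplicate, 48 h. RNA -> qRT-PCR AFP, norm ACTB/GAPDH/POLR2A. Bidirectional fit vs DMSO.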

BCL2L11 (gene 10018) = test: LTEA_HepaRG_BCL2L11: Life Technologies and Expression Analysis (LTEA) Assay for Bcl-2 (BCL2L11) gene using HepaRG (AID 2283473)
Outline: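 Differentiated human HepaRG cells were exposed 48 h in serum-free induction medium to eight half-log concentrations up to 100 uM in 0.5% DMSO, in duplicate. BCL2L11 mRNA was quantified by TaqMan qRT-PCR, normalized to ACTB, GAPDH and POLR2A; induction or repression fitted versus DMSO.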

[14] = read-out: Apolipoprotein A-V (APOA5) gene, APOA5 (gene 116519); test: LTEA_HepaRG_APOA5: Life Technologies and Expression Analysis (LTEA) Assay for Apolipoprotein A-V (APOA5) gene using HepaRG (AID 2283474)
Outline: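 Differentiated HepaRG cells in serum-free induction medium, exposed 48 h in duplicate to eight half-log concentrations topping at 100 uM (0.5% DMSO). APOA5 mRNA by Fluidigm TaqMan qRT-PCR, normalized to ACTB, GAPDH and POLR2A; bidirectional fit versus DMSO.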

[15] = read-out: Apoptosis regulator Bcl-2 (Homo sapiens) (UniProt P10415); test: LTEA_HepaRG_BCL2: Life Technologies and Expression Analysis (LTEA) Assay for Bcl-2 gene using HepaRG (AID 2283475)
Outline: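 HepaRG, plated 48 h then switched to serum-free induction medium; dosed 48 h, 8 conc. (max 100 uM, half-log steps), duplicate, 0.5% DMSO. Lysis in RLT, RNA isolated, TaqMan qRT-PCR for BCL2; ACTB/GAPDH/POLR2A normalisation; bidirectional fit vs DMSO.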

[16] = read-out: Bcl-2 (BID) gene, BID (gene 637); test: LTEA_HepaRG_BID: Life Technologies and Expression Analysis (LTEA) Assay for Bcl-2 (BID) gene using HepaRG (AID 2283476)
Outline: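 Transcript levels of BID, measured by qRT-PCR and normalized to three housekeeping genes, were fitted bidirectionally against DMSO controls. Cells were HepaRG, dosed 48 h at up to 100 uM.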

Caspase-3 (Homo sapiens) = Caspase-3 (Homo sapiens) (UniProt P42574); test: LTEA_HepaRG_CASP3: Life Technologies and Expression Analysis (LTEA) Assay for cysteine-aspartic acid protease (CASP3) using HepaRG (AID 2283477)
Outline: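 Differentiated HepaRG cells, plated 48 h, were treated in duplicate in serum-free induction medium for 48 h with eight half-log concentrations up to 100 uM in 0.5% DMSO. CASP3 mRNA measured by qRT-PCR, normalized to ACTB, GAPDH, POLR2A.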

[17] = read-out: Cytochrome P450 (CYP24A1), CYP24A1 (gene 1591); test: LTEA_HepaRG_CYP24A1: Life Technologies and Expression Analysis (LTEA) Assay for Cytochrome P450 (CYP24A1) using HepaRG (AID 2283478)
Outline: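 HepaRG cells plated 48 h, then exposed in duplicate in serum-free induction medium for 48 h to 8-point half-log series from 100 uM in 0.5% DMSO. CYP24A1 mRNA by Fluidigm qRT-PCR, normalized to ACTB, GAPDH, POLR2A; bidirectional fit versus DMSO.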

[18] = read-out: Cytochrome P450 (CYP1A2), CYP1A2 (gene 1544); test: LTEA_HepaRG_CYP1A2: Life Technologies and Expression Analysis (LTEA) Assay for Cytochrome P450 (CYP1A2) using HepaRG (AID 2283479)
Outline: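 Differentiated human HepaRG cells in serum-free induction medium exposed 48 hours in duplicate to 8 half-log concentrations from 100 uM, 0.5% DMSO. CYP1A2 mRNA quantified by qRT-PCR, normalized to ACTB, GAPDH and POLR2A; bidirectional fitting versus DMSO.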

Measured: AC50

Sequence of Apoptosis regulator Bcl-2 (Homo sapiens) (P10415 whole entry, looked up): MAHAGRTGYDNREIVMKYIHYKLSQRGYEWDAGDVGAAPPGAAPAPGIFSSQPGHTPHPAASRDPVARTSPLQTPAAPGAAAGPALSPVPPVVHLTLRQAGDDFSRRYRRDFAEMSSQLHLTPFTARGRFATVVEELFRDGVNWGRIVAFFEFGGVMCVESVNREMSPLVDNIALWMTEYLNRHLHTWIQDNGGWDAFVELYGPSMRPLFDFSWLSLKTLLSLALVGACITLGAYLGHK
Sequence of Caspase-3 (Homo sapiens) (P42574 whole entry, looked up): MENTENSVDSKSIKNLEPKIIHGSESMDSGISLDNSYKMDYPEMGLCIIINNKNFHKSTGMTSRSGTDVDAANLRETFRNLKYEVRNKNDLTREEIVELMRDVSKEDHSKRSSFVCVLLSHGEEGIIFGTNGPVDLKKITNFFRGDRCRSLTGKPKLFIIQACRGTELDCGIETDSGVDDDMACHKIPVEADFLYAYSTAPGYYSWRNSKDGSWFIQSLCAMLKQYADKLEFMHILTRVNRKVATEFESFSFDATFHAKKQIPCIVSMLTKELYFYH
Sequence of Broad substrate specificity ATP-binding cassette transporter ABCG2 (Homo sapiens) (Q9UNQ0 whole entry, looked up): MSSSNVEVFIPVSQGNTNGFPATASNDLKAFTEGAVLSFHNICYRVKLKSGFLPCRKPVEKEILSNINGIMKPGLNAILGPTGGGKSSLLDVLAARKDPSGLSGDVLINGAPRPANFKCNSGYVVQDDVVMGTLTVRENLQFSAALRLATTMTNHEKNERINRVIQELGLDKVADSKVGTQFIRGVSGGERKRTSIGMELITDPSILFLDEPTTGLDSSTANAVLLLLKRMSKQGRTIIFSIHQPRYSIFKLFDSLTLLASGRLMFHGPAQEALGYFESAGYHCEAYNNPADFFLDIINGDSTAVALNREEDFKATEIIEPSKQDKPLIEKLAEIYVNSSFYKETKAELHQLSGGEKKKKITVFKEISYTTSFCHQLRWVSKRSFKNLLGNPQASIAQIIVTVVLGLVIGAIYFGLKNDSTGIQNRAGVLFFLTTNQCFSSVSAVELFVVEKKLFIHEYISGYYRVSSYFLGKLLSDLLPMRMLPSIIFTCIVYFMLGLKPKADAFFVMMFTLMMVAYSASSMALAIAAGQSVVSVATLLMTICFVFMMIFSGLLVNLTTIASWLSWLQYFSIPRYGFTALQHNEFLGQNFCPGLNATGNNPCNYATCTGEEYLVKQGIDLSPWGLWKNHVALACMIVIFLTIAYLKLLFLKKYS

CS(=O)(=O)c1cc(C(F)(F)F)ccc1C(=O)c1cnoc1C1CC1
inactive: all assays above

Clc1nc(Cl)nc(Nc2ccccc2Cl)n1
active: [18] 20.1 µM
inactive: all other assays above

CCOP(=S)(OCC)Oc1nc(Cl)n(C(C)C)n1
active: [3] 50 µM | [4] 1.64 µM | [7] 33.5 µM | [8] 9.48 µM | [13] 21.2 µM | [14] 21.4 µM | [18] 11.3 µM
inactive: all other assays above
